Results as given in PubChem BioAssay AID2502 (National Center for Advancing Translational Sciences (NCATS), 2010).
Several values for one entry are separate records, joined by “and”; a condition that tells them apart may be missing. Equal values may be shown once. Records with an inconclusive call do not appear. Values without a mark were called inactive. The call rests on the fitted dose curve; in most records, active means well fitted curve in the direction sought with a large enough effect; inconclusive means small, poorly fitted or top-dose-only effect, or another doubt; inactive means no such curve, though single readings can be large or run the other way.

assay: Confirmatory Assay for Inhibitors of Human Galactokinase (GALK): Phenol-HRP redox assay counterscreen for probe SAR; conditions: Phenol red-HRP H2O2 redox cycling, absorbance 600 nm
Excerpt: NIH Molecular Libraries Probe Production Centers Network [MLPCN] NIH Chemical Genomics Center [NCGC] MLPCN Grant: R03 MH085689-01 Assay Submitter (PI): Kent Lai (University of Utah School of Medicine, 50 N Mario Capecchi Drive, Salt Lake City, UT 84132) NCGC Assay Overview: One mM dithiothreitol (DTT) was used as a reducing agent to maintain the galactokinase (GALK) enzyme in its active form in the GALK qHTS screen (AID: 1868). However, it has been shown that in the presence of DTT a number of compounds also undergo redox recyling, generating a significant amount of H2O2 that can oxidize crucial cysteine residues in the enzyme, leading to and a false-positive result. To evaluate and flag redox recycling compounds for compounds re-acquired from the qHTS screen, an endpoint colorimetric assay developed by Johnston et al. was adopted and optimized for a 1536-well plate format. In brief, the assay detects the presence of H2O2 by following the change in absorbance at 600 nm due to oxidation of phenol red (Sigma, cat# 114537) catalyzed by horseradish peroxidase (HRP; Invitrogen). A stop reagent, 1N NaOH was added prior to reading the absorbance. DMSO and different concentrations of hydrogen peroxide (Sigma, cat# 216763) in the GALK buffer were used as negative and positive controls respectively.
NCGC Assay Protocol Summary: Two uL/well of GALK buffer (20mM HEPES pH8.0, 5 mM MgCl2, 60 mM NaCl, 1 mM DTT, 0.01% BSA final concentration) was dispensed into a 1536-well assay plates (Greiner, black clear bottom plates) with Aurora Discovery BioRAPTR Flying Reagent Dispenser (FRD; Beckton-Dickenson). Compound and control solutions (23 nL each) were transferred to the assay plate in their respective wells using Kalypsys pin tool equipped with a 1536-pin tool head and incubated at room temperature for 30 min. Presence of H2O2 produced by redox cycling compounds was detected by adding 2 uL/well phenol red - HRP detection reagent ([…] phenol red in 1x Hanks Balanced Salt Solution, 25 U/mL HRP final concentrations). After 15 min of room temperature incubation, the reaction was stopped by adding 2 uL/well 1N NaOH and incubated for an additional 1 hr at room temperature. The absorbance at 600 nm was measured using the ViewLux plate reader (Perkin Elmer, Waltham, MA) with 6000 light energy, 2 sec exposure, and 2x binning instrument settings.

Row | Compound | max response
1 | CC1(C)CC(=O)C2=C(C1)NC(Nc1nc3ccccc3o1)=NC2c1ccccc1 (stereo unspecified) | 4.41%
2 | CC1(C)CC(=O)C2=C(C1)NC(Nc1nc3ccccc3o1)=NC21CCCC1 | -0.364%
3 | O=C1CCCC2=C1C1(CCOCC1)N=C(Nc1nc3ccccc3o1)N2 | -7.41%
4 | O=C1CCCC2=C1C1(CCSC1)N=C(Nc1nc3ccccc3o1)N2 (stereo unspecified) | 9.11%
5 | O=C1CCCC2=C1C1(CCCCC1)N=C(Nc1nc3ccccc3o1)N2 | -4.16%
6 | CCC1CCC2(C1)N=C(Nc1nc3ccccc3o1)NC1=C2C(=O)CCC1 (stereo unspecified) | 9.72% [middle of 5 runs]
7 | CC1(C)CC(=O)C2=C(C1)NC(Nc1nc3ccccc3o1)=NC2c1ccccc1Cl (stereo unspecified) | -4.5%
8 | O=C1CCCC2=C1C1(CCCC1)N=C(Nc1nc3ccccc3o1)N2 | -5.8% and 7.13%
9 | Cc1ccc(C2N=C(Nc3nc4ccccc4o3)NC3=C2C(=O)CC(C)(C)C3)cc1 (stereo unspecified) | 0.33%
10 | O=C1CCC2=C1C1(CCCC1)N=C(Nc1nc3ccccc3o1)N2 | -0.733%
11 | O=C1CCCC2=C1C1(CCCC1)N=C(Nc1nc3cc4ccccc4cc3o1)N2 | -24.7%
12 | O=C1CCCC2=C1[C@@]1(CCC(c3ccccc3)C1)N=C(Nc1nc3ccccc3o1)N2 (stereo partly specified) | -22.7%
13 | O=C1CCCC2=C1C(c1ccccc1Cl)N=C(Nc1nc3ccccc3o1)N2 (stereo unspecified) | 1.07%
14 | Cc1ccc2oc(NC3=NC4(CCCC4)C4=C(CCCC4=O)N3)nc2c1 | -13.5%
15 | O=C1CCCC2=C1C(c1ccc(Cl)cc1)N=C(Nc1nc3ccccc3o1)N2 (stereo unspecified) | 2.22%
16 | COc1ccccc1C1N=C(Nc2nc3ccccc3o2)NC2=C1C(=O)CC(C)(C)C2 (stereo unspecified) | -7.36%
17 | O=C1CCCC2=C1C1(CCCC1)N=C(Nc1nc3ccccc3n1Cc1ccccc1)N2 | -7.8%
18 | O=C1CCCC2=C1C1(CCC1)N=C(Nc1nc3ccccc3o1)N2 | -2.94%

Row | Compound | max response
19 | O=C1CCCC2=C1C1(CCS(=O)(=O)C1)N=C(Nc1nc3ccccc3o1)N2 (stereo unspecified) | 7.09%
20 | Cc1ccc2nc(NC3=NC4(CCCC4)C4=C(CCCC4=O)N3)oc2c1 | -9.86%
21 | O=C1CCCC2=C1C1(CCSCC1)N=C(Nc1nc3ccccc3o1)N2 | 3.32%
22 | O=C1CCCC2=C1C1(CCCC1)N=C(Nc1nc3cc(Br)ccc3o1)N2 | -13.4%
23 | O=C1CCCC2=C1C1(CCCC1)N=C(Nc1nc3cc(Cl)ccc3o1)N2 | -6.87%
24 | COc1cccc(C2N=C(Nc3nc4ccccc4o3)NC3=C2C(=O)CC(C)(C)C3)c1 (stereo unspecified) | -7.9%
25 | Cc1nc(Nc2nc3ccccc3o2)nc2c1C(=O)CC(C)(C)C2 | -9.62%
26 | O=C1CC(c2ccccc2)CC2=C1C1(CCCCC1)N=C(Nc1nc3ccccc3o1)N2 (stereo unspecified) | -19.3%
27 | O=C1CCC2=C1C(c1ccccc1Cl)N=C(Nc1nc3ccccc3o1)N2 (stereo unspecified) | 4.53%
28 | CC1(C)CC(=O)C2=C(C1)NC(Nc1nc3ccccc3o1)=NC2c1cccc(Cl)c1 (stereo unspecified) | -8.98%
29 | O=C1CCCC2=C1C1(CCCOC1)N=C(Nc1nc3ccccc3o1)N2 (stereo unspecified) | 1.73%
30 | CC1CCC2(C1)N=C(Nc1nc3ccccc3o1)NC1=C2C(=O)CCC1 (stereo unspecified) | 2.86%
31 | COc1ccc(C2N=C(Nc3nc4ccccc4o3)NC3=C2C(=O)CC(C)(C)C3)cc1 (stereo unspecified) | -4.13%
32 | CC1(C)N=C(Nc2nc3ccccc3o2)NC2=C1C(=O)CCC2 | -7.6%
33 | CC1(C)CC(=O)C2=C(C1)NC(Nc1nc3ccccc3o1)=NC2c1cccnc1 (stereo unspecified) | -12.6%
34 | O=C1CC(c2ccccc2)CC2=C1C1(CCCC1)N=C(Nc1nc3ccccc3o1)N2 (stereo unspecified) | -23.7%
35 | O=C1CCCC2=C1C1(CCCC1)N=C(Nc1nc3cc(-c4ccccc4)ccc3o1)N2 | -17.5%
36 | Cn1c(NC2=NC3(CCCC3)C3=C(CCCC3=O)N2)nc2ccccc21 | -10.7%
